Test [1] can be described thus: NCI Yeast Anticancer Drug Screen. Data for the rad50 strain (AID 155).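 Note: 0% = growth of vehicle-only cultures of the same strain.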 The conditions noted are these: S. cerevisiae rad50 strain growth inhibition; at 50.0 µM; hits give high values. In a few lines: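 Readout: growth inhibition relative to vehicle-treated cultures. Compound exposure was carried out in a genetically defined yeast strain deficient in DNA damage repair.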

Test [2] can be described thus: NCI Yeast Anticancer Drug Screen. Data for the mec2-1 strain (AID 157). The note with it: S. cerevisiae mec2-1 strain, at 50.0 µM, hits give high values. The method in brief:
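Test agents were screened against the mec2-1 yeast strain, with defined DNA repair or cell cycle alteration. Growth was scored as inhibition against vehicle-only controls.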

The nature of test [3]: NCI Yeast Anticancer Drug Screen. Data for the sgs1 mgt1 strain (AID 161).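 Note: 0% = growth of cultures given vehicle only.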 The note with it: S. cerevisiae sgs1 mgt1 strain, at 50.0 µM, hits give high values. The method in brief:
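Test agents were incubated with a DNA-repair-mutant yeast strain. Growth was then read and compared against vehicle-treated controls.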

The nature of test [4]: NCI Yeast Anticancer Drug Screen. Data for the cln2 rad14 strain (AID 165).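 Note: 0% = growth equal to vehicle treated cultures.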 The conditions noted are these: S. cerevisiae cln2 rad14 strain, at 50.0 µM, hits give high values. In a few lines:
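Growth of compound-exposed yeast (cln2 rad14 genotype) measured and expressed as inhibition relative to vehicle.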

Test [5] in a line: NCI Yeast Anticancer Drug Screen. Data for the bub3 strain (AID 167). The conditions noted are these: S. cerevisiae bub3 mutant strain, at 50.0 µM, hits give high values. The method in brief: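 Readout: yeast growth inhibition, expressed relative to vehicle-only wells. The test organism is a mutant strain from a panel with lesions in DNA repair or checkpoint genes.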
A short description of test [6]: NCI Yeast Anticancer Drug Screen. Data for the mlh1 rad18 strain (AID 175). The note with it: S. cerevisiae mlh1 rad18 strain growth inhibition; at 50.0 µM; hits give high values. The method in brief:
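In this whole-cell yeast screen, a strain with altered DNA damage repair is challenged with compound, and its growth is measured against matched vehicle-treated controls.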

Each structure is given as a SMILES string. About 79,000 compounds went through this panel and 15% of them were active in at least one assay; those are over-represented in the sample as a whole. A number with no mark means an inactive call. Active and inactive are the calls of the source. Cut-off read from the data, not from the text of the source: active = growth inhibition above about 70%; inactive = the rest. Where a SMILES comes first, the peptide text is derived from it. The star is where a group is joined. Boc = CC(C)(C)OC(=O)*

As to `CNc1nnnn1-c1ccccc1C`, the growth inhibition in test [1] was -10.8%; in test [2], -3.55%; in test [3], -10.8%; in test [4], -86.5%; in test [5], -4.05%; in test [6], -8.05%.

Take `O=C(NC(Cc1c[nH]c2ccccc12)C(=O)O)C(=O)c1c[nH]c2ccccc12` (centres undefined): the growth inhibition in test [1] was -9.9%; in test [2] it was -14.6%; in test [3], 27.5%; in test [4], 0.9%; in test [5] it was 15.2%; in test [6], 4.2%.

Turning to `CN1CCN(C(CO)Cc2ccccc2)CC1` (centres undefined), the growth inhibition in test [1] is 3.85%; in test [2], -10.1%; in test [3] it was -9.5%; in test [4], -15.8%; in test [5], 8.8%; in test [6], -7.4%.

`CC[C@@]1(OC(=O)CN2CCNCC2)C(=O)OCc2c1cc1n(c2=O)Cc2cc3ccccc3nc2-1`: the growth inhibition in test [1] is 52.1%; in test [2], 70.8% (active); in test [3], 49.1%; in test [4] it was 29.6%; in test [5], 26.1%; in test [6], 10.1%.

For `CC(C)C1CC[C@H](C)C[C@@H]1OC(=O)C(C(=O)O[C@H]1C[C@@H](C)CCC1C(C)C)C(O)[C@@H]1OC(C)(C)O[C@H]1C1COC(C)(C)O1` (some centres undefined), the growth inhibition was 73.8% (active) in test [1]; 90.8% (active) in test [2]; 91.9% (active) in test [3]; 44.7% in test [4]; 90.8% (active) in test [5]; 56.9% in test [6].

`C#CCC(C)(C)C(N)=O`: the growth inhibition in test [1] is -10.7%; in test [2] it was -6.85%; in test [3], 3.4%; in test [4], -35.8%; in test [5], -6.05%; in test [6], -8.5%.

With `O=c1[nH]c2cc(Cl)ccc2nc1/C=C(\O)c1ccc2ccccc2c1`, the growth inhibition is 27.2% in test [1]; -5.2% in test [2]; -6.3% in test [3]; -3.85% in test [4]; -16.6% in test [5]; 25.4% in test [6].

In the case of `COc1ccc(C(Cc2ccccc2)Nc2ccccc2)cc1` (centres undefined), the growth inhibition was 4.1% in test [1]; -6.7% in test [2]; 28.6% in test [3]; -17% in test [4]; -0.95% in test [5]; -1.2% in test [6].

Consider `CC(COc1cc(Cl)c(Cl)cc1Cl)OC(=O)COc1ccc(Cl)cc1Cl` (centres undefined), for which the growth inhibition in test [1] is 8.75%; in test [2] it was 8.85%; in test [3] it was 7.7%; in test [4] it was 28.5%; in test [5] it was 2.9%; in test [6], 7%.

With `CN1CCOC(=O)C(C#N)=C1c1ccccc1`, the growth inhibition in test [1] is -26.5%; in test [2], 6.95%; in test [3] it was -9.15%; in test [4], -17%; in test [5], -7.25%; in test [6], -3.15%.

For `Oc1ccc2ccccc2c1C=NCc1c(O)ccc2ccccc12`, the growth inhibition in test [1] was 3.5%; in test [2], -1.7%; in test [3], -11.2%; in test [4] it was -39.2%; in test [5], -43.6%; in test [6], 8.75%.

On to `CCCCCCCCCCCCc1ccc(CS)cc1`, for which the growth inhibition in test [1] was 40.9%; in test [2] it was 36.3%; in test [3] it was 54%; in test [4], -1.7%; in test [5], 51.3%; in test [6], 32.6%.

On to `COC(=O)CNC(=O)C(CC(C)C)NC(=O)C(CC(C)C)NC(=O)OC(C)(C)C` (stereo not drawn) (Boc-Leu-Leu-Gly-OMe; configuration not given here), for which the growth inhibition in test [1] is 42.2%; in test [2], 1.65%; in test [3] it was 32.1%; in test [4], 10.5%; in test [5], -0.6%; in test [6] it was 15.8%.

Regarding `CCCCCCCCCCCCCCCC[N+]1(CC)CCSCC1`, the growth inhibition in test [1] was 96.6% (active); in test [2], 97.9% (active); in test [3], 97.2% (active); in test [4] it was 97.5% (active); in test [5], 97.1% (active); in test [6], 97.8% (active).

Turning to `NC(=O)C1(C(N)=O)CC1`, the growth inhibition was 11.4% in test [1]; 4.55% in test [2]; -14.5% in test [3]; -0.05% in test [4]; -3.75% in test [5]; 5.1% in test [6].

With `CC1OC(OC2C(Oc3cc(O)c4c(c3)O[C@H](c3ccc(O)cc3)CC4=O)OC(CO)C(O)C2O)C(O)C(O)C1O` (some centres undefined), the growth inhibition in test [1] is 5.65%; in test [2] it was -12%; in test [3], -5.65%; in test [4], -3.6%; in test [5] it was -0.1%; in test [6], -46.2%.

Regarding `NC(=O)CS(=O)CC(N)C(=O)O` (centres undefined), the growth inhibition in test [1] was -5.9%; in test [2], -34.4%; in test [3], -46%; in test [4], -57.1%; in test [5], -10.9%; in test [6] it was -29.6%.

On to `C/C(=N/NC(N)=S)c1cn[nH]c1C`, for which the growth inhibition is -64.3% in test [1]; -19.9% in test [2]; -16.1% in test [3]; -55.4% in test [4]; 4.5% in test [5]; -1.6% in test [6].

As to `C/C(C=C1C(=O)NC(=S)NC1=O)=C\c1ccccc1`, the growth inhibition in test [1] is 13.5%; in test [2] it was -2.55%; in test [3], 8.35%; in test [4], -4.55%; in test [5], -8.5%; in test [6], 14.1%.
